From PubChem
SmPrx2 inh: inhibitors of Schistosoma mansoni peroxiredoxin 2; S. mansoni Prx2 activity coupled to TGR/GSH (TGR is thioredoxin glutathione reductase), NADPH fluorescence loss, qHTS; Potency, µM; 65,000 compounds, 0.07% hits; AID 448
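Enzyme mix: 100 uM NADPH, 25 nM TGR, 700 uM GSH, 50 nM Prx2 in 100 mM phosphate pH 7.4, 10 mM EDTA, 0.01% Tween-20. 15 min RT with compound; NADPH/GSH added, H2O2 starts reaction; NADPH fluorescence read 8 min.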
AmpC inh no det: blocks E. coli AmpC beta-lactamase in absence of detergent. P00811. AmpC nitrocefin hydrolysis, absorbance 480 nm, no detergent. Potency, µM (titrated, usually from 28.7 µM), inactives show top-dose activity change, negative = inhibition. 71,000 compounds, 1.8% hits; also: % of control where 0% means no effect
Target sequence (P00811 whole entry, looked up): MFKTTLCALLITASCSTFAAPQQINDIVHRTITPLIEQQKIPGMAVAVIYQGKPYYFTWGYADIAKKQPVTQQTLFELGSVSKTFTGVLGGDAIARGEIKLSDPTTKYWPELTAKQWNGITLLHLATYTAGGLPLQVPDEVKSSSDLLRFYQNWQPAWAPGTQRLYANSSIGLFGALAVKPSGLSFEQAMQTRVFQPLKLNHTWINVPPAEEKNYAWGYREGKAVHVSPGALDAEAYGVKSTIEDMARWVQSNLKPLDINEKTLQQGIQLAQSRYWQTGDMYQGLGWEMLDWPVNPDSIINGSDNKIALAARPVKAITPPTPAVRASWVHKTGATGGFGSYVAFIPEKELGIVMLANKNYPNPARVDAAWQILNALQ
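AmpC in 20 mM phosphate buffer pH 7.0 was preincubated 15 min at room temperature with compounds. Nitrocefin (800 uM stock) was then added and hydrolysis followed at 480 nm every 20 s for 4 min.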
Anthrax LT inh: inhibitors of anthrax lethal toxin internalization | Cells, anthrax lethal toxin internalization, FRET ratio (460/530) | Potency, µM (titrated, usually from 40 µM), for the others: at the top dose activity change, negative = inhibition, usual class: inhibitors | 70,000 compounds, 0.67% hits | AID 912; also: % is scaled to controls: 0 for no effect and ±100 for the full control effect; nearly all actives have a fitted effect of over 50% in size
AmpC inh det: AmpC beta-lactamase inhibition, detergent assay; purified AmpC, nitrocefin hydrolysis with detergent; 71,000 compounds, 0.09% hits; P00811; Potency, µM (highest dose often 28.7 µM), for inactives: at the highest dose activity change, negative = inhibition; AID 584; active = well fitted curve in the direction sought with a large enough effect; inconclusive = small, poorly fitted or top-dose-only effect; also: % is scaled to controls: 0 for no effect and ±100 for the full control effect
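E. coli AmpC (5.3 nM) in 20 mM phosphate pH 7.0 with 0.01% Triton X-100, preincubated 15 min RT with compound; nitrocefin (2 uL of 800 uM stock) hydrolysis followed by 480 nm absorbance every 20 s over 4 min.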
* = called active by the depositor; ? = inconclusive; / = no result given; [ ] = dose if it differs, or a comment. A selection: hits, their analogues and other compounds. The true share with any hit is near 2.4%. Unless noted, calls follow the shape of the full dose curve. Potency is read from the fitted curve at half-maximal effect.

SMILES	SmPrx2 inh	AmpC inh no det	Anthrax LT inh	AmpC inh det
O=C(Nc1nc(-c2ccccn2)cs1)C1COc2ccccc2O1 (configuration not stated)	>57	10%	?	12%
O=C(Nc1ccccc1)N1CCC2(CCNCC2)CC1	>57	12%	-15%	1%
CCOC(=O)OCC1OC(CCc2ccccc2)CCC1Oc1ccc(OC)cc1 (configuration not stated)	/	/	-8%[8 µM]	/
COc1cccc(-c2ccc3ncnc(N(C)Cc4ccco4)c3c2)c1	>57	6.3µM*	?	10µM*
COc1cc2nc(N3CC=[N+](C(=O)c4ccco4)CC3)nc(N)c2cc1OC	>57	9%	-4%	-4%
O=S(=O)(Nc1ccn(-c2ccccc2)n1)c1ccc(Br)cc1	/	5µM*	?	0%
Cc1ccccc1-c1nc(CS(=O)CC(=O)NCc2ccccc2)c(C)o1 (configuration not stated)	>57	4µM*[single pt active]	-5%	13%
Cc1oc(-c2ccccc2F)nc1CS(=O)CC(=O)NCc1ccc2c(c1)OCO2 (configuration not stated)	>57	4µM*[single pt active]	-11%	12%
COC(=O)C(C)Sc1nnc(Cc2cc(=O)[nH]c(=O)[nH]2)n1-c1cccc(OC)c1 (configuration not stated)	>57	4µM*[single pt active]	0%	13%
COc1ccc(CC(=O)Nc2cccc(-c3nnc(-c4cccc(C)c4)o3)c2)cc1OC	>57	108%	?	-3%
CCn1cc(C(=O)N2CC(C)CC(C)C2)c(=O)c2cc(S(=O)(=O)N(C)C)ccc21 (configuration not stated)	>57	68%	-14%	7%
CCc1ccccc1N1CC23C=CC(O2)C(C(=O)OCC(C)C)C3C1=O (configuration not stated)	>57	41%	9%	8%
N[C@H](CCl)C(=O)O	>57	-3%	0%	-1%
CCCCNc1nc(N(C)c2ccccc2)nc(-n2ccnc2)n1	>57	28%	13µM*	-3%
O=C(C1CCC(CNc2c(N3CCCCC3)c(=O)c2=O)CC1)N1CCCCC1 (configuration not stated)	>57	4µM*[single pt active]	-6%	11%
CCCc1c(OCCCOc2ccc(OCC(=O)O)cc2)ccc(CC=O)c1O	>57	60%	2%	-7%
C[C@]1(C(=O)O)[C@@H]2CC[C@@H](O2)[C@@]1(C)C(=O)O	>57	1%	?	-3%
COc1ccccc1-c1nnc(NC(=O)c2ccc(S(=O)(=O)N(C)Cc3ccccc3)cc2)o1	>57	27%	-1%	-2%
CCc1ccc(NC(=O)Cn2c(SC)nc3ccccc32)cc1	>57	47%	?	5%
COc1cccc(-c2cc(NCc3ccccc3)ncn2)c1	>57	5µM*	1%	7.9µM*
Cc1csc(NC(=O)CCCSc2nc3ccccc3s2)n1	>57	1%	-18%	2%
O=C(O)[C@H]1[C@H](C(=O)O)[C@H]2CC[C@@H]1O2	>57	9%	2%	-3%
Cc1sc(NC(=O)c2ccco2)nc1-c1ccc2c(c1)CC(C)N2C(=O)C1CC1 (configuration not stated)	>57	78%	10µM*	-4%
Fc1cccc2sc(Nc3nnc(-c4ccccc4)o3)nc12	>57	13µM*[single pt active]	-2%	-1%
CN1CCN(CCCNC(=O)c2cc3c(-c4ccc(Cl)cc4)nn(C)c3s2)CC1	>57	170%	6.3µM*	17%
SMILES	SmPrx2 inh	AmpC inh no det	Anthrax LT inh	AmpC inh det
Cn1c(Cn2c(=O)sc3ccccc32)nnc1SCC(=O)Nc1cccc(Cl)c1	>57	8%	7%	23%
Cc1noc(C)c1S(=O)(=O)N(CC(=O)N1CCc2ccccc21)c1ccc(C(C)C)cc1	>57	4µM*[single pt active]	-10%	14%
O=C1c2ccccc2C(O)N1c1cccnc1 (configuration not stated)	>57	4µM*[single pt active]	-7%	14%
Cc1cccc(NS(=O)(=O)c2ccc(C)c(C(=O)OCC(=O)Nc3cc(C)on3)c2)c1	>57	10µM*	?	-6%
CCN(CC)CCCNC(=O)c1cc2c(=O)n(C)c3ccccc3c2n1C	/	?	10µM*	9%
COc1ccc(NC(=O)Nc2c(C)n(C)n(-c3ccccc3)c2=O)cc1	>57	4µM*[single pt active]	-4%	28%
O=C(COC(=O)Cc1ccc(S(=O)(=O)N2CCCCC2)s1)Nc1ccc2c(c1)OCO2	>57	13µM*	-9%	11%
O=C(Nc1cccc(S(=O)(=O)C(F)F)c1)c1ccc(Cl)c(S(=O)(=O)N2CCOCC2)c1	>57	-7%	10µM*	2%
COc1ccc(-c2oc3cc(OC)c(OC(C)=O)c(OC)c3c(=O)c2OC)cc1OC(C)=O	37*	18%	?	0%
O=c1cccc2n1C[C@H]1C[C@@H]2CN(CCO)C1	>57	10%	0%	-2%
O=C(NCCO)c1ccc2[nH]c3c(c2c1)CCCC3	/	2%	-13%	5%
COc1ccc(O[C@H]2C=C[C@@H](c3ccccc3)O[C@@H]2CON=C(C)C)cc1	/	/	-8%[8 µM]	/
Cc1cccc(N2CCN(C(=O)C3CCN(c4nnc(-n5cccc5)s4)CC3)CC2C)c1 (configuration not stated)	>57	105%	7.9µM*	5%
CCOc1ccc(Cn2nnc(C(=O)NCc3ccc(OC)cc3)c2N)cc1	>57	4µM*[single pt active]	-16%	15%
CCOC(=O)c1cnc2c(C)c(Cl)ccc2c1N1CCOCC1	>57	4µM*[single pt active]	0%	14%
Cc1c(C(=O)Nc2ccncc2)sc2nc(-c3ccccc3)cn12	>57	22%	-17%	12%
CCCCNC(=O)CS(=O)Cc1nc(-c2cccc(C)c2)oc1C (configuration not stated)	>57	4µM*[single pt active]	-8%	10%
Cc1nc2c3ccccc3n(CC#N)c(=O)n2n1	>57	2.5µM*[single pt active]	-11%	11%
CCNc1sc(C(=O)c2cccs2)c(N)c1-c1nc2ccccc2s1	>57	0.02µM*	?	9%
O=C(CSc1nc2ccccc2c(=O)[nH]1)N1CCCCC1	>57	4µM*[single pt active]	2%	8%
C[C@@H]1CCC/C=C\[C@H]2C[C@H](O)C[C@@H]2[C@H](O)/C=C\C(=O)O1	>57	7%	?	-4%
COc1ccc(-c2cc(C(=O)NCc3ccccc3)no2)cc1OC	?	0.4µM*	-1%	?
O=C(c1ccc2c(=O)n(Cc3ccc4c(c3)OCO4)c(=S)[nH]c2c1)N1CCCCC1	>57	16µM*[single pt active]	1%	11%
Cc1ccc(/C(C#N)=C/c2cccc([N+](=O)[O-])c2)cc1	>57	-4%[5.75 µM]	?	-4%[5.75 µM]
CC(=O)OC[C@@H]1O[C@@H](Oc2cc(OC(C)=O)c3c(=O)cc(-c4ccc(OC(C)=O)c(OC(C)=O)c4)oc3c2)[C@H](OC(C)=O)[C@H](OC(C)=O)[C@@H]1OC(C)=O	>57	94%	?	1%
COc1cccc(-n2c(Cc3cc(=O)[nH]c(=O)[nH]3)nnc2SCC(=O)N2CCCC2)c1	>57	-8%	1%	17%
O=C(Nc1nccs1)C1(S(=O)(=O)c2ccc(Cl)cc2)CC1	>57	4%	8%	-3%
Cc1ccc(-c2cn(S(=O)(=O)c3cccc4nsnc34)nc2N)cc1	>57	-13%	25%	-3%
CCCc1cc(C(=O)Nc2sc3c(c2C#N)CCC3)no1	>57	4µM*[single pt active]	?	10%
